Data on 30 molecules can be found in the antibiotic and cytotoxicity screens of Wong et al. (2023).

Among all 39,000 compounds or so, about 1,500 (3.8%) were called active. Many of the other results were omitted from the sample, so actives are more common in it than they were.

This test concerns HSkMC (human skeletal muscle cells). The test is described as follows: cytotoxicity call (relative viability < 0.9). Particulars: 10 µM.
`Cc1ccc(S(=O)(=O)N(C)C[C@@H]2OCCCC[C@H](C)Oc3ccc(NS(=O)(=O)c4ccc(Cl)cc4)cc3C(=O)N([C@H](C)CO)C[C@@H]2C)cc1`: the cytotoxicity call is “inactive”. The same measure for `C[C@@H]1CN([C@@H](C)CO)C(=O)c2cccc(NC(=O)Nc3ccc(C(F)(F)F)cc3)c2O[C@H]1CN(C)Cc1ccc(C(=O)Nc2ccccc2N)cc1`: “inactive”; for `Cc1onc(-c2ccccc2)c1C(=O)NC1C(=O)N2C1SC(C)(C)C2C(=O)[O-].[Na+]` (stereo not given): “inactive”; for `C[C@H]1CN([C@@H](C)CO)C(=O)c2cccc(NC(=O)Nc3cccc4ccccc34)c2O[C@@H]1CN(C)S(=O)(=O)c1cccs1`: “active”. The same measure for `NCC(=O)NCC(=O)O`: “inactive”; for `Cc1ccc(S(=O)(=O)N(C)C[C@H]2OCCCC[C@H](C)Oc3ccc(NC(=O)Nc4ccc(F)cc4)cc3C(=O)N([C@H](C)CO)C[C@@H]2C)cc1`: “inactive”; for `C[C@H]1CN([C@@H](C)CO)S(=O)(=O)c2ccc(-c3ccc(C(=O)N(C)C)cc3)cc2O[C@@H]1CN(C)C(=O)C1CC1`: “inactive”.

As for `C[C@@H]1CCCCO[C@@H](CN(C)Cc2ccc(Cl)c(Cl)c2)[C@H](C)CN([C@@H](C)CO)C(=O)c2cc(NC(=O)c3ccccc3)ccc2O1`, the cytotoxicity call is “active”. The result for `Cc1noc(C)c1S(=O)(=O)N(C)C[C@H]1Oc2ccc(NC(=O)Cn3cnnn3)cc2CC(=O)N([C@@H](C)CO)C[C@@H]1C` reads “inactive”; that for `C[C@H](CO)N1C[C@H](C)[C@@H](CN(C)C(=O)Nc2cccc(F)c2)Oc2cc(C#CC3(O)CCCC3)ccc2S1(=O)=O`, “inactive”.

In the case of `C[C@@H]1CCCCO[C@H](CN(C)Cc2ccc(C(F)(F)F)cc2)[C@@H](C)CN([C@H](C)CO)C(=O)c2cc(NS(=O)(=O)c3ccc(Cl)cc3)ccc2O1`, the cytotoxicity call was “inactive”. Turning to `C[C@H](CO)N1C[C@H](C)[C@@H](CN(C)Cc2ccc(C(=O)O)cc2)OCCCC[C@H](C)Oc2ccc(NC(=O)Nc3ccccc3)cc2C1=O`, the cytotoxicity call was “inactive”. The result for `C[C@H]1CN([C@@H](C)CO)C(=O)c2cc(NC(=O)c3ccncc3)ccc2O[C@H]1CN(C)Cc1ccncc1` reads “inactive”.

Regarding `C[C@H](CO)N1C[C@H](C)[C@H](CN(C)S(=O)(=O)c2cccc(F)c2)Oc2cc(Br)ccc2S1(=O)=O`, the cytotoxicity call is “inactive”. In the case of `O=C(N/N=C/[C@H](O)[C@@H](O)[C@H](O)[C@H](O)CO[C@H]1O[C@H](CO)[C@H](O)[C@H](O)[C@H]1O)c1ccccn1`, the cytotoxicity call is “inactive”. The same measure for `C[C@@H]1CN([C@H](C)CO)C(=O)Cc2cc(NC(=O)Nc3ccccc3)ccc2O[C@@H]1CN(C)Cc1ccc(Cl)c(Cl)c1`: “active”. `C/C=C/[C@@H](CCn1cc(CCO[Si](C(C)C)(C(C)C)C(C)C)nn1)[Si](C)(C)c1ccc(OC)cc1`: the cytotoxicity call is “inactive”. The result for `C[C@@H]1CCCCO[C@H](CN(C)CC2CCCCC2)[C@H](C)CN([C@H](C)CO)C(=O)c2cc(NC(=O)CCC(F)(F)F)ccc2O1` reads “inactive”; that for `C[C@@H]1CN([C@@H](C)CO)C(=O)c2cccc(NC(=O)c3cnccn3)c2O[C@@H]1CN(C)S(=O)(=O)c1ccccc1`, “inactive”; that for `C[C@H]1CN([C@@H](C)CO)C(=O)c2cccc(NC(=O)Nc3ccc(C(F)(F)F)cc3)c2O[C@H]1CN(C)C(=O)Nc1ccc(C(F)(F)F)cc1`, “inactive”. The result for `C[C@@H]1CN([C@H](C)CO)C(=O)c2cccc(NC(=O)Nc3ccc(C(F)(F)F)cc3)c2O[C@@H]1CN(C)C(=O)Nc1cccc2ccccc12` reads “active”; that for `CO[C@H]1O[C@H](CO)[C@@H](OC(=O)Nc2ccccc2-c2ccccc2)[C@H](OC(=O)Nc2ccc3c(c2)OCO3)[C@H]1OC(=O)Nc1ccc2c(c1)OCO2`, “inactive”; that for `COc1ccc(S(=O)(=O)Nc2ccc3c(c2)CC(=O)N([C@@H](C)CO)C[C@@H](C)[C@H](CN(C)Cc2ccc(-c4ccccc4)cc2)O3)cc1`, “inactive”. The result for `C[C@@H]1CCCCO[C@@H](CN(C)C(=O)Nc2ccccc2)[C@@H](C)CN([C@H](C)CO)C(=O)c2cc(NC(=O)Nc3ccccc3)ccc2O1` reads “inactive”. As to `C[C@H](CO)N1C[C@H](C)[C@@H](CN(C)CC2CCCCC2)OCCCC[C@H](C)Oc2ccc(NC(=O)Nc3ccc4c(c3)OCO4)cc2C1=O`, the cytotoxicity call is “inactive”. The result for `C[C@H](CO)N1C[C@H](C)[C@@H](CN(C)S(=O)(=O)c2ccc(Cl)cc2)OCCCC[C@H](C)Oc2ccc(NC(=O)c3ccccc3)cc2C1=O` reads “inactive”; that for `CCCNc1nc(Nc2ccc(C#N)cc2)ncc1C#CCCCNC(=O)[C@H](C)N(C)C(=O)/C=C/CN(C)C`, “active”; that for `C[C@@H]1CN([C@@H](C)CO)S(=O)(=O)c2ccc(C#Cc3ccccc3F)cc2O[C@H]1CN(C)C(=O)c1ccc2c(c1)OCO2`, “active”.

Consider `C[C@H](CO)N1C[C@H](C)[C@@H](CN(C)CC2CC2)Oc2c(NC(=O)Nc3cccc4ccccc34)cccc2C1=O`, for which the cytotoxicity call is “inactive”. On to `CC(C)Oc1cccc(-n2c(CCc3c[nH]c4ccc(Br)cc34)nc3ccccc3c2=O)c1`, for which the cytotoxicity call is “active”.
